Reference: the supplement of paper PMC9262897, “Low-cost anti-mycobacterial drug discovery using engineered E. coli” (Nature Communications, 2022)
Structures can show the parent of a compound that is named as a salt. ± gives the standard deviation of the averaged measurements.

Each molecule was assayed on E. coli TESEC Mtb Asd (assay: growth (OD600 after 10 h); higher = more growth (less inhibition)). Settings: arabinose induction (level): Low; compound 0.1 mM; raw OD600 reference: median of DMSO wells 0.417, cell-free background 0.041.
Method: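 TESEC E. coli strains in which the native enzyme is deleted and replaced by arabinose-inducible Mtb Asd, DapB, CysH or TrpD, each grown in its selective medium. Strains were screened against the Prestwick library at 0.1 mM and 1% DMSO in 384-well format at low and high arabinose induction. Growth is read as OD600 after 10 h in triplicate.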

Question: How did the growth turn out when `CN(C)CCc1c[nH]c2ccc(Cn3cncn3)cc12` [Rizatriptan benzoate] was run?
Answer: Its growth is 0.417 ± 0.051.

Question: With `COc1ccc(CCN(C)CCCC(C#N)(c2ccc(OC)c(OC)c2)C(C)C)cc1OC` (centres undefined) [Verapamil hydrochloride] as the molecule, how does the growth read?
Answer: Its growth is 0.346 ± 0.095.

Question: Which growth does the source give for `CC1=C(/C=C/C(C)=C/C=C/C(C)=C\C(=O)O)C(C)(C)CCC1` [Isotretinoin] here?
Answer: Its growth is 0.365 ± 0.073.

Question: For `CCCOc1cc(N)ccc1C(=O)OCCN(CC)CC` [Propoxycaine hydrochloride], which growth is on record?
Answer: The growth was 0.376 ± 0.079.

Question: With `CO/N=C(\C(=O)N[C@@H]1C(=O)N2C(C(=O)O)=C(COC(C)=O)CS[C@H]12)c1csc(N)n1` [Cefotaxime sodium salt] as the molecule, how does the growth read?
Answer: Its growth is 0.0606 ± 0.002.

Question: For `Clc1ccc(Cn2c(CN3CCCC3)nc3ccccc32)cc1` [Clemizole hydrochloride], which growth is on record?
Answer: The growth was 0.135 ± 0.0075.

Question: For `COc1ccccc1N1CCN(CCCCNC(=O)c2ccc3ccccc3c2)CC1`, which growth is on record?
Answer: Its growth is 0.265 ± 0.013.

Question: `CC[C@H](c1ccc(O)cc1)[C@@H](CC)c1ccc(O)cc1` [Hexestrol] was tested. Which growth did it give?
Answer: Its growth is 0.0486 ± 0.0013.

Question: Which growth does the source give for `Cc1cc(N)c2ccccc2[n+]1CCCCCCCCCC[n+]1c(C)cc(N)c2ccccc21` [Dequalinium dichloride] here?
Answer: The growth was 0.0634 ± 0.006.

Question: For `Clc1ccc(Nc2nnc(Cc3ccncc3)c3ccccc23)cc1` [Vatalanib], which growth is on record?
Answer: Its growth is 0.0893 ± 0.021.

Question: Which growth does the source give for `NNc1nncc2ccccc12` [Hydralazine hydrochloride] here?
Answer: The growth was 0.25 ± 0.021.

Question: How did the growth turn out when `NC(Cc1cc(I)c(Oc2cc(I)c(O)c(I)c2)c(I)c1)C(=O)O` (centres undefined) [Thyroxine (L)] was run?
Answer: Its growth is 0.292 ± 0.042.

Question: With `Cc1onc(-c2c(F)cccc2Cl)c1C(=O)N[C@@H]1C(=O)N2[C@@H]1SC(C)(C)[C@@H]2C(=O)O` [Flucloxacillin sodium] as the molecule, how does the growth read?
Answer: Its growth is 0.432 ± 0.059.

Question: For `C[C@H](N[C@@H](CCc1ccccc1)C(=O)O)C(=O)N1CCC[C@H]1C(=O)O` [Enalaprilat dihydrate], which growth is on record?
Answer: The growth was 0.31 ± 0.094.

Question: `COCCOC(=O)C1=C(C)NC(C)=C(C(=O)OC/C=C/c2ccccc2)C1c1cccc([N+](=O)[O-])c1` (centres undefined) [Cilnidipine] was tested. Which growth did it give?
Answer: Its growth is 0.319 ± 0.026.

Question: Which growth does the source give for `CCCNCC(O)COc1ccccc1C(=O)CCc1ccccc1` (centres undefined) [Propafenone hydrochloride] here?
Answer: The growth was 0.345 ± 0.02.

Question: Which growth does the source give for `Cn1nnc2c(C(N)=O)ncn2c1=O` [Temozolomide] here?
Answer: Its growth is 0.305 ± 0.022.

Question: `CCc1nn(CCCN2CCN(c3cccc(Cl)c3)CC2)c(=O)n1CCOc1ccccc1` [Nefazodone HCl] was tested. Which growth did it give?
Answer: The growth was 0.0479 ± 0.0011.

Question: `CC(=O)OCC(=O)[C@@]12OC3(CCCC3)O[C@@H]1C[C@H]1[C@@H]3CCC4=CC(=O)C=C[C@]4(C)[C@@]3(F)[C@@H](O)C[C@@]12C` [Amcinonide] was tested. Which growth did it give?
Answer: The growth was 0.402 ± 0.067.

Question: Which growth does the source give for `COc1ccccc1O` [Guaiacol] here?
Answer: The growth was 0.364 ± 0.063.

Question: Which growth does the source give for `C(=C\c1ccccc1)/CN1CCN(C(c2ccccc2)c2ccccc2)CC1` [Cinnarizine] here?
Answer: The growth was 0.395 ± 0.02.

Question: `CCN(CC)C(C)CN1c2ccccc2Sc2ccccc21` (centres undefined) [Ethopropazine hydrochloride] was tested. Which growth did it give?
Answer: Its growth is 0.289 ± 0.03.

Question: `CC(CCc1ccccc1)NCC(O)c1ccc(O)c(C(N)=O)c1` (centres undefined) [Labetalol hydrochloride] was tested. Which growth did it give?
Answer: Its growth is 0.407 ± 0.046.

Question: For `CN(Cc1cnc2nc(N)nc(N)c2n1)c1ccc(C(=O)N[C@@H](CCC(=O)O)C(=O)O)cc1` [Methotrexate], which growth is on record?
Answer: Its growth is 0.359 ± 0.022.

Question: How did the growth turn out when `NS(=O)(=O)c1cc2c(cc1Cl)NC(CC1CCCC1)NS2(=O)=O` (centres undefined) [Cyclopenthiazide] was run?
Answer: Its growth is 0.314 ± 0.053.

Question: Which growth does the source give for `CC1(C)NC(=O)N(c2ccc([N+](=O)[O-])c(C(F)(F)F)c2)C1=O` [Nilutamide] here?
Answer: The growth was 0.399 ± 0.042.

Question: With `CC(=O)O[C@H]1C[C@@H]2CC[C@@H]3[C@H](CC[C@@]4(C)[C@H]3C[C@H]([N+]3(C)CCCCC3)[C@@H]4OC(C)=O)[C@@]2(C)C[C@@H]1N1CCCCC1` [Vecuronium bromide] as the molecule, how does the growth read?
Answer: Its growth is 0.124 ± 0.0035.

Question: How did the growth turn out when `Clc1ccc(C(Cn2ccnc2)OCc2csc3c(Cl)cccc23)c(Cl)c1` (centres undefined) [Sertaconazole nitrate] was run?
Answer: The growth was 0.0635 ± 0.0047.

Question: How did the growth turn out when `Cn1c(=O)c2c(ncn2C)n(C)c1=O` [Caffeine] was run?
Answer: Its growth is 0.352 ± 0.11.

Question: For `C[N+]1(C)CCC(OC(=O)C(O)(c2ccccc2)C2CCCC2)C1` (centres undefined) [Glycopyrrolate], which growth is on record?
Answer: Its growth is 0.425 ± 0.04.

Question: Which growth does the source give for `Clc1cccc(Cl)c1NC1=NCCN1` [Clonidine hydrochloride] here?
Answer: The growth was 0.422 ± 0.016.

Question: Which growth does the source give for `Cc1cc(O)c(C(=O)N[C@@H](C(=O)N[C@@H]2C(=O)N3C(C(=O)O)=C(CSc4nnnn4C)CS[C@H]23)c2ccc(O)cc2)cn1` [Cefpiramide] here?
Answer: The growth was 0.375 ± 0.077.

Question: `C#C[C@]1(O)CC[C@H]2[C@@H]3CCC4=C(CCC(=O)C4)[C@H]3CC[C@@]21C` [Norethynodrel] was tested. Which growth did it give?
Answer: Its growth is 0.13 ± 0.006.

Question: `Nc1ccc(O)c(C(=O)O)c1` [Mesalamine] was tested. Which growth did it give?
Answer: Its growth is 0.362 ± 0.061.
